Source: PubChem BioAssay (EPA / NIEHS)
Records with an inconclusive call do not appear. Calls of active or inactive are those of the source. Rule for the calls, unless noted: active = hit-call score of the fitted dose curve at least 0.9, where 1 is the maximum; inconclusive = response in the unintended direction; inactive = score below 0.9.

What was measured:
[1] = biological target: Retinoic acid receptor alpha (Homo sapiens) (UniProt P10276); assay: ATG_DR5_RAR_CIS: Attagene CIS-FACTORIAL HepG2 Assay for human Retinoic Acid Receptor Alpha (RARE), DR5 submotif (AID 2282934; active = hit-call score of the fitted dose curve at least 0.9, where 1 is the maximum; inactive = score below 0.9); conditions: HepG2 Attagene cis-factorial RARE DR5 reporter, mRNA; actives raise or lower the signal
How it was run: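 Transient MRTU transfection of HepG2; 24 h compound treatment; TriZol RNA, oligo(dT) RT, PCR, FAM labelling, capillary electrophoresis. Bidirectional fit vs DMSO. Endogenous TF activity at DR5 RARE.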

[2] = biological target: Bile acid receptor (Homo sapiens) (UniProt Q96RI1); assay: ATG_IR1_CIS: Attagene CIS-FACTORIAL HepG2 Assay for human Nuclear Receptor Subfamily 1 Group H Member 4 (NR1H4), IR1 submotif (AID 2282946; active = hit-call score of the fitted dose curve at least 0.9, where 1 is the maximum; inactive = score below 0.9); conditions: IR1 reporter transcription, actives raise or lower the signal
How it was run: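 HepG2 cells transiently transfected with multiplexed cis-element reporter units read endogenous transcription factor activity. After 24 h compound exposure, reporter mRNA was quantified by RT-PCR, fluorescent labelling, HpaI digestion and capillary electrophoresis; bidirectional fitting versus DMSO baseline.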

[3] = ATG_M_19_TRANS: Attagene TRANS-FACTORIAL HepG2 Assay for M19 Transcription Factor (Internal Marker) (AID 2282974); conditions: HepG2 Attagene TRANS-FACTORIAL M19 internal marker reporter
How it was run: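 Background-control readout: after 24 h chemical exposure of transfected HepG2 carrying GAL4-driven reporter units, RNA was reverse-transcribed, amplified, fluorescently labeled and sized by capillary electrophoresis; gain-of-signal fit against DMSO.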

[4] = ATG_GAL4_TRANS: Attagene TRANS-FACTORIAL HepG2 Assay for GAL4 (Internal Marker) (AID 2282976); conditions: HepG2 Attagene TRANS GAL4 internal marker reporter
How it was run: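 HepG2 cells transiently transfected with multiplexed GAL4-UAS reporter constructs were dosed for 24 h. Reporter mRNA was measured by RT-PCR, 6-FAM primer extension, HpaI digestion and capillary electrophoresis, and gain of signal was fitted relative to DMSO.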

[5] = biological target: Oxysterols receptor LXR-alpha (Homo sapiens) (UniProt Q13133); assay: ATG_LXRa_TRANS: Attagene TRANS-FACTORIAL HepG2 Assay for human Liver X Receptor alpha (LXRa) (AID 2282980); conditions: HepG2 Attagene TRANS reporter, LXRa transactivation
How it was run: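 HepG2 cells were transiently transfected with multiplexed reporter units driven by chimeric LXRa–GAL4 fusion proteins, then dosed for 24 h. Reporter mRNA was quantified by RT-PCR, fluorescent labelling and capillary electrophoresis; gain of signal fitted against DMSO baseline.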

[6] = biological target: Oxysterols receptor LXR-beta (Homo sapiens) (UniProt P55055); assay: ATG_LXRb_TRANS: Attagene TRANS-FACTORIAL HepG2 Assay for human Liver X Receptor beta (LXRb) (AID 2282981); conditions: HepG2 Attagene TRANS GAL4-LXRb reporter, mRNA
How it was run: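 After 24 h chemical treatment of transfected HepG2 cells carrying exogenous NR-Gal4 chimeras, reporter mRNA was quantified by fluorescent RT-PCR and capillary electrophoresis; activity taken as increase over DMSO controls.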

[7] = biological target: Hepatocyte nuclear factor 4-alpha (Homo sapiens) (UniProt P41235); assay: ATG_HNF4a_TRANS: Attagene TRANS-FACTORIAL HepG2 Assay for human Hepatocyte Nuclear Factor 4 alpha (HNF4a) (AID 2282982); conditions: HepG2 HNF4a transactivation reporter, mRNA readout
How it was run: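 Activity of an exogenous HNF4a–Gal4 fusion scored as induced GAL4-UAS reporter transcripts after 24 h chemical exposure of transfected human HepG2 cells. Read-out via RT-PCR with 6-FAM labelling and capillary electrophoresis; rise over DMSO baseline.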

[8] = biological target: human Thyroid Receptor alpha (THRa1), THRA (gene 7067) (UniProt P10827); assay: ATG_THRa1_TRANS: Attagene TRANS-FACTORIAL HepG2 Assay for human Thyroid Receptor alpha (THRa1) (AID 2283014)
How it was run: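 HepG2 cells transiently transfected with multiplexed GAL4-UAS reporter units for exogenous chimeric THRa1-Gal4; reporter mRNA measured 24 h after dosing by RT-PCR, 6-FAM labelling, HpaI digestion and capillary electrophoresis. Gain-of-signal fitted versus DMSO baseline.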

[9] = biological target: human Vitamin D Receptor (VDR), VDR (gene 7421) (UniProt P11473); assay: ATG_VDR_TRANS: Attagene TRANS-FACTORIAL HepG2 Assay for human Vitamin D Receptor (VDR) (AID 2283022)
How it was run: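 HepG2 cells were transiently transfected with multiple GAL4-UAS reporter units, so signal reflects exogenous chimeric receptor-Gal4 activity. After 24 h compound exposure, reporter mRNA was measured by RT-PCR, fluorescent labelling and capillary electrophoresis, fitted for gain of signal versus DMSO.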

[10] = TOX21_p53_BLA_p2_viability: Viability Assessment in the Tox21 HCT-116 p53 Agonism Beta-lactamase Assay, Phase 2 (AID 2283591);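 note: compound exposure lasted 16 h at 37 °C; actives lower the ATP signal meaning cytotoxicity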
How it was run: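 Cytotoxicity readout: CellTiter-Glo ATP luminescence, 30 min at room temperature, after the beta-lactamase read. Cells were HCT116 exposed 16 h at 37C to compounds pin-transferred at 217-fold dilution from DMSO stocks.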

[11] = TOX21_p53_BLA_p4_viability: Viability Assessment in the Tox21 HCT-116 p53 Agonism Beta-lactamase Assay, Phase 4 (AID 2283597);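 note: hits lower the luminescence signal meaning cytotoxicity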
How it was run: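 Cytotoxicity was inferred from loss of CellTiter-Glo luminescence. HCT116 cells had been dosed with compounds after 5 h plating, incubated 16 h at 37C and 5% CO2, and exposed to the CCF4-AM substrate for 2 h.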

[12] = TOX21_p53_BLA_p5_viability: Viability Assessment in the Tox21 HCT-116 p53 Agonism Beta-lactamase Assay, Phase 5 (AID 2283600)
How it was run: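 Luciferase-coupled ATP quantitation of cells treated for 16 h (37C, 5% CO2) with test chemicals delivered in DMSO via a 217-fold dilution; 4000 cells/well; reagent incubated 30 min at room temperature before luminescence reading.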

[13] = ACEA_ER_AUC_viability: ACEA Biosciences xCELLigence Real-Time Cell Analysis on Estrogen Receptor Agonism for Viability (AID 2283782);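 note: hit means loss of impedance signal meaning reduced cell growth or viability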
How it was run: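 Viability endpoint: reduced impedance area under the curve relative to DMSO, recorded by real-time electrode sensing over ~80 h of continuous exposure. Duplicate plates of T47D in hormone-depleted medium; eight concentrations, 1:4 dilutions, 100 uM maximum.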

[14] = CCTE_Harrill_HTTr_Apoptosis_MCF7: CCTE's 6-hour Apoptosis Assessment for the High-Throughput Transcriptomics (HTTr) Platform, in MCF-7 cells cultured in DMEM + 10% fetal bovine serum, Harrill Lab (AID 2284011; active = hit-call score of the fitted dose curve at least 0.9, where 1 is the maximum; inactive = score below 0.9)
How it was run: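 MCF-7 cells in DMEM + 10% fetal bovine serum were exposed to chemicals for 6 hours over an eight-point dilution series. Caspase-3/7 activation was imaged by high content imaging with CellEvent Caspase 3/7 Green; bidirectional fitting used DMSO as baseline.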

[15] = biological target: human Peroxisome Proliferator-activated Receptor alpha (PPARa), PPARA (gene 5465) (UniProt Q07869); assay: ATG_PPARa_TRANS: Attagene TRANS-FACTORIAL HepG2 Assay for human Peroxisome Proliferator-activated Receptor alpha (PPARa) (AID 2283001)
How it was run: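 Reporter transcripts quantified by RT-PCR plus capillary electrophoresis after 24 h treatment, fitted upward relative to DMSO. Cells: human HepG2 transiently carrying multiple GAL4-UAS reporter units driven by NR-Gal4 chimeras.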

[16] = biological target: human Retinoid X Receptor beta (RXRb), RXRB (gene 6257) (UniProt P28702); assay: ATG_RXRb_TRANS: Attagene TRANS-FACTORIAL HepG2 Assay for human Retinoid X Receptor beta (RXRb) (AID 2283013)
How it was run: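 Readout is reporter transcript induction after 24 h dosing. It is measured by RT-PCR of total RNA followed by fluorescent capillary electrophoresis. HepG2 liver cells carry transfected multiple reporter units driven by an exogenous RXRb-Gal4 fusion; activity is relative to DMSO.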

[17] = biological target: Nuclear receptor subfamily 1 group I member 3 (Homo sapiens) (UniProt Q14994); assay: ATG_CAR_TRANS: Attagene TRANS-FACTORIAL HepG2 Assay for human Constitutive Androstane Receptor (CAR) (AID 2282969); conditions: HepG2 Attagene TRANS-FACTORIAL CAR reporter;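 note: activators raise reporter mRNA above DMSO so AC50 marks induction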
How it was run: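 Signal is reporter mRNA induction relative to DMSO, measured 24 h after dosing by RT-PCR with fluorescent primer extension and capillary electrophoresis. Human HepG2 liver cells carried transiently transfected chimeric NR-Gal4/GAL4-UAS reporter constructs.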

[18] = biological target: human Peroxisome Proliferator-activated Receptor delta (PPARd), PPARD (gene 5467) (UniProt Q03181); assay: ATG_PPARd_TRANS: Attagene TRANS-FACTORIAL HepG2 Assay for human Peroxisome Proliferator-activated Receptor delta (PPARd) (AID 2283002)
How it was run: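 Transient HepG2 transfection (multiple GAL4-UAS RTUs, chimeric receptor-Gal4); 24 h dosing; total RNA → oligo(dT) RT → PCR → 6-FAM primer extension → HpaI cut → CE. Positive direction vs DMSO.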

[19] = biological target: human RAR-related Orphan Receptor beta (RORb), RORB (gene 6096) (UniProt Q92753); assay: ATG_RORb_TRANS: Attagene TRANS-FACTORIAL HepG2 Assay for human RAR-related Orphan Receptor beta (RORb) (AID 2283010)
How it was run: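 Read-out is reporter mRNA induction, quantified by RT-PCR with fluorescent capillary electrophoresis, 24 h post-dose in transiently transfected HepG2 expressing exogenous NR-Gal4 chimera. Activity fitted upward versus DMSO.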

[20] = TOX21_p53_BLA_p3_viability: Viability Assessment in the Tox21 HCT-116 p53 Agonism Beta-lactamase Assay, Phase 3 (AID 2283593);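 note: cells exposed to compound for 16 h before reading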
How it was run: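 Cellular ATP was quantified by CellTiter-Glo luminescence, read after 30 min at room temperature. Beforehand, HCT116 cells (4000/well) received compound 5 h post-seeding, 217-fold diluted from DMSO, then incubated 16 h at 37C.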

human Peroxisome Proliferator-activated Receptor delta (PPARd), PPARD (gene 5467), sequence (Q03181 whole entry, looked up, the tested form may be a part): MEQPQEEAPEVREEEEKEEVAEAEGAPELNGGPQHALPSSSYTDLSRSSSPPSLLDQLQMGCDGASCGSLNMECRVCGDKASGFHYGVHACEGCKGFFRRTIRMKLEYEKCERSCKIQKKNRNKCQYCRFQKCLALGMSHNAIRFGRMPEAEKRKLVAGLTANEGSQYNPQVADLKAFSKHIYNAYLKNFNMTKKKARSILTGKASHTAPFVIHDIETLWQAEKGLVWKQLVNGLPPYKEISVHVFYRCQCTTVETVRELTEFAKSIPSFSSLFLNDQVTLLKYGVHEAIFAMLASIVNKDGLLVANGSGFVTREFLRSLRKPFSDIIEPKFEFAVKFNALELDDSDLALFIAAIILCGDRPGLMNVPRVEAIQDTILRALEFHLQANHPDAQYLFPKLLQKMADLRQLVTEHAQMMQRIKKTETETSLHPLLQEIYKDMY
Nuclear receptor subfamily 1 group I member 3 (Homo sapiens), sequence (Q14994 whole entry, looked up, the tested form may be a part): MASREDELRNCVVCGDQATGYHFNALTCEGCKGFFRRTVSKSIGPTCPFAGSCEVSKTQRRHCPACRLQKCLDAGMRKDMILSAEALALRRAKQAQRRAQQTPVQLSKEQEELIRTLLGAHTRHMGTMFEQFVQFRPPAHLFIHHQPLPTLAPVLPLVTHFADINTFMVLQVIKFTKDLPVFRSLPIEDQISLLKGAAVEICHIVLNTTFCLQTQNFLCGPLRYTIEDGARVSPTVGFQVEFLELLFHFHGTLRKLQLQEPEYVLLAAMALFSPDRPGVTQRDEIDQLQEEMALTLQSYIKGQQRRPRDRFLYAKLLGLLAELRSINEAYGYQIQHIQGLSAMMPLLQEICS
Hepatocyte nuclear factor 4-alpha (Homo sapiens), sequence (P41235 whole entry, looked up, the tested form may be a part): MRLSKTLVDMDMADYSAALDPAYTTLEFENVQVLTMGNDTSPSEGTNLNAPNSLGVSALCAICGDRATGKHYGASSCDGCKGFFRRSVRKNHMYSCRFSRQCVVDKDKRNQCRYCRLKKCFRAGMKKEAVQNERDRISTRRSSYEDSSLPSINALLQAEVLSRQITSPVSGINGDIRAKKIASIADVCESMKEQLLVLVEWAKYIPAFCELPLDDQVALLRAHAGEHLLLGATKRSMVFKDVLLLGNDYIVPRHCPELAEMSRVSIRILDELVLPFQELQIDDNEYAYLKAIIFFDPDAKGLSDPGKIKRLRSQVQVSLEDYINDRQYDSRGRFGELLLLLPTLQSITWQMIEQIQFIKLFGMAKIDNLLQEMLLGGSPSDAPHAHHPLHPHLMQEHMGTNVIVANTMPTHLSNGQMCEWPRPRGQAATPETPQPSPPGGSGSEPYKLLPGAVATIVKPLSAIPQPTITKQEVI
Oxysterols receptor LXR-alpha (Homo sapiens), sequence (Q13133 whole entry, looked up, the tested form may be a part): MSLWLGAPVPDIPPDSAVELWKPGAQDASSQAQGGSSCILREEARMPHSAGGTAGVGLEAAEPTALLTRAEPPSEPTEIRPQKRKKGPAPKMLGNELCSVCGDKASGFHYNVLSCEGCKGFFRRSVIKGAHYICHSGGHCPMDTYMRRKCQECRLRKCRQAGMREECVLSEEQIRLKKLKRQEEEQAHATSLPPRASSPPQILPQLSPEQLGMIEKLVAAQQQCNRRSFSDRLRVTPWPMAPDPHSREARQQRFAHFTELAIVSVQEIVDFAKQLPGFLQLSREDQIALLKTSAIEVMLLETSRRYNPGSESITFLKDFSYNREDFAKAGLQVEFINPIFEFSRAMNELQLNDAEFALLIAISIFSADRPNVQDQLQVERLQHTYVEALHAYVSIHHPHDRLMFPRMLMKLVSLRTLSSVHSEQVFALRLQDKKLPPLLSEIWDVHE
human Retinoid X Receptor beta (RXRb), RXRB (gene 6257), sequence (P28702 whole entry, looked up, the tested form may be a part): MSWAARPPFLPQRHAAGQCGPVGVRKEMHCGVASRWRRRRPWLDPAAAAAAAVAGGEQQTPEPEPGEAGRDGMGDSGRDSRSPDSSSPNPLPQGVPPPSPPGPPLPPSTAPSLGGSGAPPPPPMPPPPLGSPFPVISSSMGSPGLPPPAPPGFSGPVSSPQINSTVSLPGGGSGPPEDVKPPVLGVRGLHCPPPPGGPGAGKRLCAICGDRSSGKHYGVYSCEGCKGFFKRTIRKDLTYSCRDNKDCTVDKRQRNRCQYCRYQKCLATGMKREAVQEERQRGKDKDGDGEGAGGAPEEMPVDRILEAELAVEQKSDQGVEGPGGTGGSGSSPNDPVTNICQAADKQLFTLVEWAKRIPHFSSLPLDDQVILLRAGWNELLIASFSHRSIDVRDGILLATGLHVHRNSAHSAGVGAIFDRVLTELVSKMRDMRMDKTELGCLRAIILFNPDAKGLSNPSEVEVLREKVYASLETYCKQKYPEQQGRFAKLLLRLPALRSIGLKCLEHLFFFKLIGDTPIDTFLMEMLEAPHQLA
Oxysterols receptor LXR-beta (Homo sapiens), sequence (P55055 whole entry, looked up, the tested form may be a part): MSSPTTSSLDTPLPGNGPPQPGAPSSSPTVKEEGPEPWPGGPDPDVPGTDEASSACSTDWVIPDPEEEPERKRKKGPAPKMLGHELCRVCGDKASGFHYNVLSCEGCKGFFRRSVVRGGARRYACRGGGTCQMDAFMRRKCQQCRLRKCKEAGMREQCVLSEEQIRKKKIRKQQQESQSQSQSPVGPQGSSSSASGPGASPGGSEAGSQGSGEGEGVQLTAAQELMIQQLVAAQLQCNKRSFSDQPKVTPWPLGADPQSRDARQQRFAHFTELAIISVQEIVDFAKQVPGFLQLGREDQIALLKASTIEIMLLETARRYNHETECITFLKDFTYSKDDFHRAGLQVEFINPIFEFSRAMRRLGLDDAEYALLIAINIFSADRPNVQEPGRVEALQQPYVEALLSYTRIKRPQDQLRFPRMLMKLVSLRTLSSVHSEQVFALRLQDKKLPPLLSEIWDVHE
human RAR-related Orphan Receptor beta (RORb), RORB (gene 6096), sequence (Q92753 whole entry, looked up, the tested form may be a part): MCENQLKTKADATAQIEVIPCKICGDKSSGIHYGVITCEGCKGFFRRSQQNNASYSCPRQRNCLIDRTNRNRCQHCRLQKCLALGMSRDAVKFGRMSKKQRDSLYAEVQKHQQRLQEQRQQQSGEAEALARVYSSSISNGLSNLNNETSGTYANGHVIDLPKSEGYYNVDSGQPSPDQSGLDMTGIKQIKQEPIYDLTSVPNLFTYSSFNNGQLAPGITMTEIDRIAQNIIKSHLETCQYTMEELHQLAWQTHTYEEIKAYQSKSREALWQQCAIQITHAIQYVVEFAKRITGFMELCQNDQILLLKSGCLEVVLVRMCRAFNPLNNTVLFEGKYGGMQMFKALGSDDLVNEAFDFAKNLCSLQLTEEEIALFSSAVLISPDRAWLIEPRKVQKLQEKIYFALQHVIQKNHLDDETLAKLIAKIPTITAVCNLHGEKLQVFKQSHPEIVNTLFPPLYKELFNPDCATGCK
human Thyroid Receptor alpha (THRa1), THRA (gene 7067), sequence (P10827 whole entry, looked up, the tested form may be a part): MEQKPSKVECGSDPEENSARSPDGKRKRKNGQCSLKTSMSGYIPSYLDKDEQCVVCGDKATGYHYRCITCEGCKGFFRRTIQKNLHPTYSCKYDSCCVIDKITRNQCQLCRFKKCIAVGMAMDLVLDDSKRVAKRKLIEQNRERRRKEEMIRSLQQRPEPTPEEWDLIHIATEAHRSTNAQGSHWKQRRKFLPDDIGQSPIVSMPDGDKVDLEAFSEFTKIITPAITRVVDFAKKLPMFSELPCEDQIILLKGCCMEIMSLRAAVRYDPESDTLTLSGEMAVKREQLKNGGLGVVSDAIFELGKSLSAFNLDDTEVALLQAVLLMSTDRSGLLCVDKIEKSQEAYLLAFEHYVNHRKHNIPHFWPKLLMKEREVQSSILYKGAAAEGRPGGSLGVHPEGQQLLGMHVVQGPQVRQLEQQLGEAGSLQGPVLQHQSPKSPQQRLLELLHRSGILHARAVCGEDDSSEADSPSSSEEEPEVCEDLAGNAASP
human Peroxisome Proliferator-activated Receptor alpha (PPARa), PPARA (gene 5465), sequence (Q07869 whole entry, looked up, the tested form may be a part): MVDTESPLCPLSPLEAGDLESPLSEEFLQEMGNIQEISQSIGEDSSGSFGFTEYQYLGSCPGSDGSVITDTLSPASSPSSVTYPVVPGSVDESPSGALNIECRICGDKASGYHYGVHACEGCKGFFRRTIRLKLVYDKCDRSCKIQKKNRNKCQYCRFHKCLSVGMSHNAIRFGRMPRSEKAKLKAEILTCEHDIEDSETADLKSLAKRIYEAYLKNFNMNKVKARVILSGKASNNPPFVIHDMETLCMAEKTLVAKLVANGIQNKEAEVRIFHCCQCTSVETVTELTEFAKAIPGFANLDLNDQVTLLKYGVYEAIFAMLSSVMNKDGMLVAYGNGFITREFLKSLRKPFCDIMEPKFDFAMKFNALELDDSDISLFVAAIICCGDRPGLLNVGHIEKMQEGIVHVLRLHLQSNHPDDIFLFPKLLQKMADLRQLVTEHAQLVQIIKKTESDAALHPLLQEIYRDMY
Retinoic acid receptor alpha (Homo sapiens), sequence (P10276 whole entry, looked up): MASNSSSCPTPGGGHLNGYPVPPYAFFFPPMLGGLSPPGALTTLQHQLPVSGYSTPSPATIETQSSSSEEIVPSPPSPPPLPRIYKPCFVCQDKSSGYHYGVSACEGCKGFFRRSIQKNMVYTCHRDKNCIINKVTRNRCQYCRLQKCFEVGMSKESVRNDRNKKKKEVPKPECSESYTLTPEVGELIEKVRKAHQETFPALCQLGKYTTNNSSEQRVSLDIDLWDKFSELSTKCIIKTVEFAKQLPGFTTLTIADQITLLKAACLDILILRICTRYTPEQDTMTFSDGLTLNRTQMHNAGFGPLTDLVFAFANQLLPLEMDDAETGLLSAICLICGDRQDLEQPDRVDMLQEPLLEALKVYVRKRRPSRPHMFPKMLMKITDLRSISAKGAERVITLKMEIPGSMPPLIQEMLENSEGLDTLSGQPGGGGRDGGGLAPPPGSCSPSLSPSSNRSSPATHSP

Structure (SMILES): O=S(=O)(c1ccccc1)c1ccccc1
- outcome [1]: inactive
- outcome [2]: inactive
- outcome [3]: inactive
- outcome [4]: inactive
- outcome [5]: inactive
- outcome [6]: inactive
- outcome [7]: inactive
- outcome [8]: inactive
- outcome [9]: inactive
- outcome [10]: inactive
- outcome [11]: inactive
- outcome [12]: inactive
- outcome [13]: inactive
- outcome [14]: inactive

Structure (SMILES): O=S(=O)(O)O
- outcome [6]: inactive
- outcome [15]: inactive
- outcome [16]: inactive
- outcome [8]: inactive
- AC50 [13]: 6.09 µM (active)
- outcome [14]: inactive

Structure (SMILES): CCC(=O)c1ccc(Cl)cc1
- outcome [1]: inactive
- outcome [17]: inactive
- outcome [4]: inactive
- outcome [5]: inactive
- outcome [6]: inactive
- outcome [7]: inactive
- outcome [18]: inactive
- outcome [16]: inactive
- outcome [8]: inactive
- outcome [9]: inactive
- outcome [13]: inactive

Structure (SMILES): CN(C)C(=O)C(c1ccccc1)c1ccccc1
- outcome [1]: inactive
- outcome [17]: inactive
- outcome [3]: inactive
- outcome [4]: inactive
- outcome [5]: inactive
- outcome [7]: inactive
- outcome [15]: inactive
- outcome [18]: inactive
- outcome [19]: inactive
- outcome [16]: inactive
- outcome [9]: inactive
- outcome [10]: inactive
- outcome [20]: inactive
- outcome [11]: inactive
- outcome [12]: inactive
- outcome [14]: inactive

Structure (SMILES): CC(C)C#N
- outcome [1]: inactive
- outcome [3]: inactive
- outcome [4]: inactive
- outcome [5]: inactive
- outcome [6]: inactive
- outcome [7]: inactive
- outcome [15]: inactive
- outcome [18]: inactive
- outcome [8]: inactive
- outcome [13]: inactive

Structure (SMILES): Nc1ccc(Cl)c(Cl)c1
- outcome [6]: inactive
- outcome [15]: inactive
- outcome [16]: inactive
- outcome [8]: inactive
- outcome [9]: inactive
- outcome [10]: inactive
- outcome [20]: inactive
- outcome [11]: inactive
- outcome [14]: inactive

Structure (SMILES): C#CC1(O)CCCCC1
- outcome [1]: inactive
- outcome [4]: inactive
- outcome [19]: inactive
- outcome [16]: inactive
- outcome [11]: inactive
- AC50 [13]: 61.7 µM (active)

Structure (SMILES): N#CCNCC#N
- outcome [3]: inactive
- outcome [4]: inactive
- outcome [15]: inactive
- outcome [18]: inactive
- outcome [19]: inactive
- outcome [9]: inactive
- outcome [13]: inactive

Structure (SMILES): C[C@]12CC[C@H]3[C@@H](CC[C@@]45O[C@@H]4C(O)=C(C#N)C[C@]35C)[C@@H]1CC[C@@H]2O
- outcome [17]: inactive
- outcome [5]: inactive
- outcome [6]: inactive
- outcome [7]: inactive
- outcome [18]: inactive
- outcome [8]: inactive
- outcome [9]: inactive
- outcome [10]: inactive
- outcome [20]: inactive
- outcome [12]: inactive
- outcome [14]: inactive

Structure (SMILES): S=c1[nH]c2ccccc2[nH]1
- outcome [1]: inactive
- outcome [17]: inactive
- outcome [4]: inactive
- outcome [7]: inactive
- outcome [15]: inactive
- outcome [16]: inactive
- outcome [10]: inactive
- outcome [20]: inactive
- outcome [11]: inactive
- outcome [12]: inactive
- outcome [13]: inactive

Structure (SMILES): Cc1ccc(OP(=O)(Oc2ccc(C)cc2)Oc2ccc(C)cc2)cc1 (tested in a mixture with another compound)
- outcome [1]: inactive
- outcome [3]: inactive
- outcome [10]: inactive
- outcome [11]: inactive
- outcome [12]: inactive
- outcome [13]: inactive
- outcome [14]: inactive

Structure (SMILES): C=Cc1cccc(CCl)c1
- outcome [2]: inactive
- outcome [17]: inactive
- outcome [3]: inactive
- outcome [7]: inactive
- outcome [15]: inactive
- outcome [16]: inactive
- outcome [8]: inactive
- outcome [10]: inactive
- outcome [20]: inactive
- outcome [12]: inactive
